We go through 105 compounds from PubChem BioAssay AID2289 (National Center for Advancing Translational Sciences (NCATS), 2010).

SMILES strings stand for the structures. About 3,300 (0.97%) of roughly 340,000 compounds were called active. About 9% were inconclusive and are not listed. Calls follow the shape of the dose curve; as a rule, active = well fitted inhibition curve with a large enough effect; inconclusive = small, poorly fitted or top-dose-only effect, or effect the other way; inactive = flat fitted curve, though single readings scatter. The list shows a part of the results.
Potency is read from the fitted curve at half-maximal effect.

A short description of the test: qHTS Assay for Modulators of miRNAs and/or Inhibitors of miR-21. Also: nearly all actives have a fitted effect of over 55% in size. The settings on record: HeLa miR-21-FLuc reporter, luciferase luminescence, 48 h; actives lower the signal. The procedure, abridged:
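HeLa cells stably expressing CMV-driven firefly luciferase with a downstream miR-21 binding sequence, endogenously expressing miR-21, were treated with titrations (up to about 40uM final) for 48 hours at 37 degree Celsius. Luciferase luminescence was read after lysis.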
In general terms: In qHTS, concentration-response curves come from the screen itself.
Regarding `COc1cc(SC)ccc1C(=O)NCCOc1ccccc1Cl`, the Potency was 2.93 µM (active).
On to `CCN(C(=O)c1cc2ccccc2oc1=O)c1ccccc1`, for which the Potency was 6.56 µM (active).
With `O=C(CSc1nnc2sc3ccccc3n12)c1ccco1` the figure was 16.5 µM (active).
The figure for `COc1ncccc1-c1nnn(-c2ccc(C)cc2)n1` is 1.47 µM (active); for `CNc1nn(-c2cccc(Cl)c2)nc1N` it is 4.47 µM (active).
On to `COc1ccc(CNc2nc(-c3ccccc3)nn2C(=O)c2ccc([N+](=O)[O-])cc2)cc1`, for which the Potency was 14.7 µM (active).
Regarding `CC(=O)Nc1nc2ccc(NC(=O)c3ccco3)cc2s1`, the Potency is 10.4 µM (active).
The figure for `Cc1cc(SCCOc2ccccc2)nc(N)n1` is 16.5 µM (active); for `COc1cc(Cl)c(C)cc1NC(=O)c1cccc(OC)c1OC` it is 5.21 µM (active); for `Cc1ccsc1C(=O)NCCc1c[nH]c2ccccc12` it is 14.7 µM (active).
As for `COc1cc(C(C)=O)ccc1Oc1ncnc2c1cnn2-c1ccc(F)cc1`, the Potency was 4.14 µM (active).
The figure for `COc1cccc(Nc2nc(N)nc(C(F)(F)F)n2)c1` is 18.5 µM (active); for `Cc1cccc(NC(=O)c2sc3nc(N)c(C#N)cc3c2N)c1` it is 4.14 µM (active); for `Cc1ccc(CC(=O)O/N=C(\N)c2ccccn2)cc1` it is 4.14 µM (active).
`Nc1cc(N)nc(SCCOc2ccccc2)n1`: the Potency was 11.7 µM (active).
The figure for `O=C1CCC(=O)N1c1ccc(-c2nc3ccccc3s2)cc1` is 0.521 µM (active).
Take `Cc1cc(=O)oc2cc(NC(=O)c3ccccc3OC(F)F)ccc12`: the Potency was 8.26 µM (active).
As to `COc1cccc(C(=O)Nc2nnc(-c3ccccc3)s2)c1`, the Potency is 0.826 µM (active).
In the case of `COc1ccc(CNc2nc3ccccc3n2C)c(O)c1`, the Potency is 1.17 µM (active).
On to `CN(C)c1ccc(CNc2nc(-c3ccco3)nn2S(C)(=O)=O)cc1`, for which the Potency was 7.36 µM (active).
`Cc1cc2cc3c(N)[nH]nc3nc2cc1C`: the Potency was 14.7 µM (active).
On to `Cc1cccc(NC(=O)c2cc3ccccc3oc2=O)c1`, for which the Potency is 0.329 µM (active).
As to `Cc1cc2oc(C(=O)Nc3nonc3C)c(C)c2cc1C`, the Potency is 0.656 µM (active).
Turning to `CC(=O)c1cnc2cc(-c3ccc(C)cc3)nn2c1C`, the Potency is 1.04 µM (active).
Regarding `C=CCOc1c(Br)cc(/C=N/Nc2ccc(C(=O)O)cc2)cc1OCC`, the Potency was 2.93 µM (active).
For `Cc1ccccc1NC(=O)c1ccc2c(c1)N(C)CCS2`, the Potency was 3.69 µM (active).
With `O=C(O)c1cnn(-c2nc(-c3ccc(Br)cc3)cs2)c1C(F)(F)F`, the Potency is 11.7 µM (active).
With `O=C(NCCc1c[nH]c2ccccc12)c1cnc2sccn2c1=O`, the Potency is 3.29 µM (active).
Regarding `COc1ccc(NC(=S)Nc2ccccn2)cc1`, the Potency is 2.93 µM (active).
`Clc1c(-c2ccccc2)nc2ccccn12`: the Potency is 5.21 µM (active).
On to `COc1ccc(-c2cc(=Nc3ccc(C(=O)O)cc3)c3cc(C)ccc3o2)cc1`, for which the Potency is 2.07 µM (active).
With `CC(C)c1ccc(NC(=O)COc2ccc(F)cc2C(=O)c2cnn(-c3ccccc3)c2)cc1` the figure was 2.93 µM (active); with `COc1ccc(CN=C(C)c2c(C(F)(F)F)[nH]n(-c3nc4ccccc4s3)c2=O)cc1`, 7.36 µM (active); with `CCOc1ccccc1CNC(=O)c1cccc(NC(=O)c2nsc3ccccc23)c1`, 3.29 µM (active).
As to `O=S(=O)(Nc1cccc(-c2ccc(N3CCCCCC3)nn2)c1)c1ccc(F)cc1`, the Potency is 13.1 µM (active).
As to `COc1ccc(NC(=S)N2CCC(c3ccccc3)C2)cc1` (stereo not given), the Potency was 1.65 µM (active).
As to `C=C(C)CNC(=O)CCc1nnc(Cc2cccc(C(F)(F)F)c2)o1`, the Potency is 11.7 µM (active).
With `CCCCOC(=O)Nc1ccc2c(C)cc(=O)oc2c1`, the Potency is 1.17 µM (active).
On to `c1ccc2sc(-c3ccncc3)nc2c1`, for which the Potency was 6.56 µM (active).
Regarding `CCOc1ccc(-c2cn3ccccc3n2)cc1[N+](=O)[O-]`, the Potency is 2.93 µM (active).
On to `Cn1c(-c2cc3ccc(OC(=O)C(C)(C)C)cc3oc2=O)nc2ccccc21`, for which the Potency is 3.69 µM (active).
As to `Cn1c(N)c(C(=O)/C=C/c2ccccc2)c(=O)[nH]c1=O`, the Potency was 5.85 µM (active).
Regarding `Cc1ccc(/C=N/Nc2ncc(Cl)cc2Cl)s1`, the Potency is 3.69 µM (active).
Turning to `Nc1c(C(=O)c2cccs2)sc2nsc(SCCN3CCCCC3)c12`, the Potency was 4.14 µM (active).
As to `CCSc1nc(N)nc(-c2cccs2)c1C#N`, the Potency was 16.5 µM (active).
The figure for `Cc1ccc(C(=O)/C=C/c2ccc3c(c2)OCCO3)c(O)c1` is 18.5 µM (active); for `COc1cc(/C=N/OCC(=O)NC2CCCCC2C)ccc1OCc1ccc(Cl)cc1` (stereo not given) it is 4.65 µM (active); for `O=C(NNc1ncnc2ccccc12)c1cccc(Cl)c1` it is 0.927 µM (active).
For `N#Cc1cc2cc3c(cc2nc1SCC(=O)N1CCOCC1)OCO3`, the Potency is 0.656 µM (active).
With `Cc1ccc(-c2nc3cnccn3c2Nc2ccccc2)o1` the figure was 16.5 µM (active); with `O=C(c1ccc2c3n(nc2c1)-c1ccc(Cl)cc1CO3)N1CCOCC1`, 5.21 µM (active); with `Cc1ccc2c(c1)COc1c3ccc(C(=O)N4CCOCC4)cc3nn1-2`, 5.21 µM (active).
For the compound `COc1ccc(NC(=O)CSCc2ccccc2C)cc1`, the Potency is 7.36 µM (active).
In the case of `CN1N=C(C(=O)N2CCc3c([nH]c4ccccc34)C2c2ccccc2Cl)CCC1=O` (stereo not given), the Potency is 10.4 µM (active).
For the compound `O=C(Cn1cnc2ccccc2c1=O)c1ccc(Cl)cc1`, the Potency is 7.36 µM (active).
As to `O=C(Nc1ccc(NC(=O)c2cccs2)cc1)c1cccs1`, the Potency was 5.21 µM (active).
As to `O=C(c1cccc(C(F)(F)F)c1)C1CCCN(C(=O)CN2CCCC2=O)C1` (stereo not given), the Potency was 3.29 µM (active).
For `CC(=O)Cn1cnc2sc(-c3ccccc3)cc2c1=O`, the Potency is 4.14 µM (active).
As for `CC(C)C(=O)OCC(=O)Nc1ccc(N=Nc2ccccc2)cc1`, the Potency was 1.85 µM (active).
In the case of `Cc1cc(C=C2C(=O)c3ccccc3C2=O)c(C)n1-c1cccc(C(=O)O)c1`, the Potency was 11.7 µM (active).
In the case of `O=c1c2ccccc2nc(-c2ccccc2)n1Cc1ccccc1`, the Potency is 14.7 µM (active).
As to `CCOC(=O)N/N=C1\CCc2ccccc21`, the Potency was 11.7 µM (active).
As for `O=c1[nH]c(/C=C/c2ccc(Br)cc2)nc2ccccc12`, the Potency was 0.369 µM (active).
With `CCC(C)NC(=O)Cn1c(COc2ccc(Cl)cc2Cl)nc2ccccc21` (stereo not given) the figure was 8.26 µM (active); with `Cc1cc(C(=O)Nc2nc3ccc(Cl)cc3s2)nn1C`, 0.927 µM (active).
Turning to `Cc1nonc1C1CCCN1C(=O)c1cc(COc2ccc(F)cc2F)on1` (stereo not given), the Potency was 4.14 µM (active).
`COc1ccc2nc(SCC(C)=O)c(C#N)cc2c1`: the Potency was 0.165 µM (active).
On to `Cc1ccccc1CNC(=O)Cc1ccccc1[N+](=O)[O-]`, for which the Potency is 5.21 µM (active).
Consider `Cc1ccc(C(=O)COC(=O)c2cccs2)cc1`, for which the Potency was 3.29 µM (active).
The figure for `COc1ccc2c(c1)-c1nc(NC(=O)c3ccco3)sc1CC2` is 13.1 µM (active); for `CC(NC(=O)c1sc2ccccc2c1Cl)C1CCCO1` (stereo not given) it is 5.21 µM (active).
As to `C/C(=N\NC(=O)c1ccccc1)c1ccc(N2CCCCC2)cc1`, the Potency was 6.56 µM (active).
Take `O/N=C/c1cn(-c2ccc(Cl)cc2)nn1`: the Potency is 13.1 µM (active).
For the compound `Cc1ccc(NC(=O)CC(=O)c2ccccc2)cc1C`, the Potency is 11.7 µM (active).
For `Cc1ccc(NC(=O)c2ccc(=O)[nH]n2)cc1C`, the Potency is 6.56 µM (active).
The figure for `CCn1c(C)nc2cc(C(=O)NNC(=S)Nc3ccc(F)cc3)ccc21` is 8.26 µM (active); for `c1ccc2nc(SCc3cn4ccccc4n3)cnc2c1` it is 9.27 µM (active).
The figure for `O=C(CC(Nc1ccc(F)cc1)C(=O)OCC(=O)c1cccs1)c1ccccc1` (stereo not given) is 3.29 µM (active); for `Cc1ccsc1C(=O)OCC(=O)N1CCc2ccccc2C1` it is 3.29 µM (active); for `N/C(=N\OC(=O)COc1ccc(Cl)cc1Cl)c1ccncc1` it is 0.585 µM (active).
On to `O=C(/C=C/c1ccc2c(c1)OCCCO2)c1ccccc1O`, for which the Potency was 2.07 µM (active).
Turning to `Cc1c(C)n(CCc2ccccc2)c2ncnc(NCCO)c12`, the Potency was 4.14 µM (active).
As to `CSc1ccccc1OCc1cc(C(=O)N(C)Cc2ccncn2)no1`, the Potency is 8.26 µM (active).
On to `O=C(O)c1ccc(N/N=C/c2cccc(C(F)(F)F)c2)cc1`, for which the Potency is 1.85 µM (active).
Turning to `COc1ccc(-n2ncc3c(NCCCn4ccnc4)ncnc32)cc1`, the Potency was 10.4 µM (active).
As to `Cc1ccc(Nc2ncnc(-n3cccc3)n2)cc1Cl`, the Potency is 2.33 µM (active).
With `Cc1cccc(-n2ncc3c(N4CCC5(CC4)OCCO5)ncnc32)c1` the figure was 1.85 µM (active).
The figure for `Cc1ccsc1/C=C1\CCC(C2CCCC2)C1=O` (stereo not given) is 3.69 µM (active); for `CCC(NC(=O)c1ccccc1NC(=O)c1ccc(OC)cc1)C(=O)N1CCCC1` (stereo not given) it is 6.56 µM (active).
With `C/C(=N/NC(=O)c1ccccc1)C(=O)O` the figure was 2.93 µM (active).
`Clc1ccccc1-c1nnc(-c2ccc3c(c2)OCO3)o1`: the Potency is 0.585 µM (active).
`O=C(CSc1nccn1-c1ccccc1)Nc1nc2ccccc2s1`: the Potency is 6.56 µM (active).
For the compound `Cc1cc(C(=O)CSc2ccccc2)cc(C)c1O`, the Potency was 9.27 µM (active).
For `COc1ccc(CNC(=O)Nc2ccccc2)cc1`, the Potency is 4.65 µM (active).
With `Clc1ccccc1OCc1nnc(-c2ccccc2Br)o1` the figure was 4.65 µM (active); with `CC1CCC/C(=C\Nc2ccc(C(=O)O)cc2)C1=O` (stereo not given), 0.585 µM (active).
As for `CC(=O)c1sc(NC(=O)c2ccc(C)c(C)c2)nc1C`, the Potency is 0.585 µM (active).
With `Cc1ccc2c(CNCc3ccco3)cc(=O)oc2c1`, the Potency was 9.27 µM (active).
Turning to `O=C(Nc1cccc(F)c1)c1ccc(-c2ccccc2Cl)o1`, the Potency is 2.93 µM (active).
`Cc1cccc(OCC(=O)O/N=C(\N)c2ccccn2)c1`: the Potency was 7.36 µM (active).
With `O=C(COC(=O)C1CC1)Nc1ccc(N=Nc2ccccc2)cc1` the figure was 1.85 µM (active); with `Brc1ccccc1OCCCn1cnc2ccccc21`, 1.85 µM (active).
With `Cc1oncc1C(=O)Nc1ccc2ccccc2c1`, the Potency is 7.36 µM (active).
In the case of `CCS(=O)(=O)c1ccc2oc(Nc3ccccc3Br)nc2c1`, the Potency was 2.07 µM (active).
As for `O=C(/C=C/Nc1ccc(F)cc1)c1ccc(Br)cc1`, the Potency was 0.927 µM (active).
